Compound activity deposited in PubChem by National Center for Advancing Translational Sciences (NCATS).
A selection: hits, their analogues and other compounds. The true share with any hit is near 3.1%.
ELG1 repair inh – inhibitors of ELG1-dependent DNA repair in HEK293T cells; HEK293T ELG1-luciferase reporter, luminescence, 16 h; DNA damage induced by 5-fluorouridine; Potency, µM (doses to about 46.1 µM), inactives show at the top dose activity change, negative = inhibition, hits mostly inhibitors; 330,000 tested, 2.3% active; AID 504467; note: potency is the fitted concentration of half-maximal effect; % is set by controls: 0 for no effect and ±100 for the full control effect; nearly all actives have a fitted effect of over 55% in size
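Cells (2,000 per well) received 5-fluorouridine plus test compound or DMSO and were incubated 16 hr at 37 °C, 5% CO2. Luciferase activity was read by luminescence 30 min after ONE-Glo addition; signal suppression marked inhibition of damage-induced ELG1 function.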
BRCA1 expr up – BRCA1 expression activation | Potency, µM (doses to about 46.1 µM), for the others: top-dose activation, actives largely listed as activators | 380,000 tested, 1.1% active | MCF7-BRCA1-FFLuc reporter, luminescence, 48 h; response scale: scaled: vehicle 0%, 10 µM genistein 100%; note: potency is the fitted concentration of half-maximal effect; nearly all actives have a fitted effect of over 80% in size
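MCF7-BRCA1-FFLuc, 2000 cells/well; 2 h attach, 37 °C/5% CO2; compound 48 h; luciferase substrate 15 min; luminescence end-point. Norm. to genistein 10 microM max activation and DMSO; concentration-response curves fitted.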
IL-2 act – activates IL-2 in a cell-based reporter assay; IL-2 activation reporter assay, cell-based qHTS; stimulated with anti-CD3/CD4/CD28 beads; in transgenic mouse T cells; activation, % (series mostly up to about 46 µM); 360,000 tested, 0.065% active; AID 652025; in the data active = activation above about 50%; inconclusive = mostly about 30% to 49%; note: 0% is about no effect
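Unstimulated transgenic mouse T cells; 60-min compound exposure; bead-based TCR/CD4/CD28 stimulation; 18 h culture, 37 degrees C; dual fluorescence (EGFP, DsRed) plate cytometry.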
Nrf2 ARE act – Nrf2 pathway activation. AREc32 ARE-luciferase reporter (MCF7-derived line), luminescence, 24 h. Potency, µM (doses to about 46.1 µM), without a hit: top-dose activation, usual class: activators. 410,000 tested, 0.31% active; note: potency is the fitted concentration of half-maximal effect; % of control where 0% means no effect; nearly all actives have a fitted effect of over 65% in size
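Luciferase luminescence (Steady-Glo, 30 min at room temperature) served as the read-out of ARE activation in AREc32 cells treated with compounds for 24 hr at 37 deg C.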
* marks the source's active call; other numbers are inactive results; ? = inconclusive; nt = no result given; [ ] = another dose, or the depositor's remark. Unless noted, calls come from the whole dose curve; as a rule, active = well fitted curve in the direction sought with a large enough effect; inconclusive = small, poorly fitted or top-dose-only effect, or another doubt; inactive = no such curve, though single readings can be large; an effect the other way counts as inactive or inconclusive.

SMILES | ELG1 repair inh | BRCA1 expr up | IL-2 act | Nrf2 ARE act
O=C(Cc1ccc(OCCC2CCCCC2)cc1)NO | nt | 2.6% | nt | nt
CCN1CCN(c2nc3c(c(=O)[nH]c(=O)n3C)n2CCSc2nc3ccccc3s2)CC1 | ? | -20.3% | -0.2 | -0.1%
COc1ccc(N2CCN(S(=O)(=O)c3cc(-c4cc(C)no4)ccc3C(C)C)CC2)cc1 | 7.3µM* | -11.7% | 0.2 | 0.3%
CCC(=O)N1c2ccc(S(=O)(=O)NCc3ccc(F)cc3)cc2CC1C (centres undefined) | nt | -9.4% | nt | 1.6%
Cc1ccc(Cl)cc1N1CCN(C(=O)C2CCN(S(=O)(=O)c3c(C)nn(C)c3C)CC2)CC1 | 18.4µM* | -32.3% | -0.9 | 0.6%
Cc1nc2c(c(=O)n1CCC1=CCCCC1)c1nc3ccccc3nc1n2/N=C/c1ccco1 | 5.17µM* | 3.5% | 1.1 | 0.0%
CC(=O)Nc1nc(C)c(C(C)=O)s1 | -2.7% | -28.6% | 1.1 | -0.3%
COc1ccccc1N(CC(=O)Nc1cc(S(=O)(=O)N(C)C)ccc1C)S(=O)(=O)c1cccs1 | 23.1µM* | -31.3% | -0.8 | 0.3%
CC(C)c1ccc(Nc2nc(CC(=O)O)cs2)cc1 | ? | 5.01µM* | -1.0 | 0.2%
CC(=O)c1cccc(NC(=O)c2ccc(N(Cc3ccccc3C)S(C)(=O)=O)cc2)c1 | 25.9µM* | -64.6% | -2.5 | 6.3%
O=C(c1cc2cc3ccc(Cl)cc3nc2o1)N1CCN(c2cccc(Cl)c2)CC1 | nt | -1.4% | nt | -0.1%
Brc1ccc(C2C=Cc3ccccc32)cc1 (centres undefined) | nt | 8.6% | nt | nt
COc1ccc(N2C(=O)c3ccccc3NC2c2ccc(OC)c(COc3ccccn3)c2)cc1 (centres undefined) | ? | 6.31µM* | -0.6 | 5.7%
Cc1ccc(CSc2ccc(-c3ccco3)nn2)cc1 | ? | 3.55µM* | 0.1 | 11.0%
COc1cc(C2c3cc4c(cc3OC(C)(N3CCCC3)C2C)OCO4)cc(OC)c1OC (centres undefined) | nt | -78.2% | -2.5 | 0.2%
Cc1ccc(CN2COc3c(Cl)cc4c(-c5ccccc5)cc(=O)oc4c3C2)cc1 | nt | nt | nt | -0.2%
Cc1cccc(C(=O)NCC(=O)OCc2cc(=O)n3nc(C)sc3n2)c1 | nt | nt | nt | 0.5%
Cc1ccc(Cn2cc(S(=O)(=O)c3cccc(Cl)c3)c(=O)c3cc(F)c(N4CCCCC4)cc32)cc1 | nt | nt | nt | 0.0%
COC(=O)c1cn(CC(=O)N2CCCCCC2)c2ccccc12 | 1.0% | 0.9% | -1.5 | 0.0%
COc1ccc(NC(=S)Nc2ccccn2)c(OC)c1 | ? | 5.62µM* | -1.6 | 13.7%
Cn1nnnc1Sc1ncnc2scc(-c3cccc(Br)c3)c12 | 13µM* | -67.3% | -0.4 | 12.4%
CC(=O)n1c2ccccc2c2ccccc21 | -27.6% | -2.0% | 2.4 | -0.7%
CCOC(=O)c1csc(NC(=O)c2ccc(OCC)cc2)n1 | ? | -6.4% | 1.1 | -0.2%
CN(CCCN1CCOCC1)C(=O)c1cc(COc2ccc(F)cc2F)on1 | 0.0% | 0.0% | -2.8 | -0.5%
CC(=O)Nc1cnc(-c2ccc3c(c2)OCO3)cn1 | nt | 2.82µM* | 0.5 | 0.5%
SMILES | ELG1 repair inh | BRCA1 expr up | IL-2 act | Nrf2 ARE act
Cc1nc2ccn(Cc3cccs3)c(=O)c2cc1C(=O)N1CCN(c2ccccc2)CC1 | nt | nt | nt | 0.3%
Cc1cc(OC(C)C(=O)N(Cc2ccco2)Cc2ccco2)cc(C)c1Cl (centres undefined) | nt | nt | nt | 0.5%
Nc1nc(-c2ccc3c(c2)CCCC3)cs1 | ? | 3.16µM* | 8.3 | 3.1%
O=C(c1ccccc1Cl)N1CCCCC1CCN1CCCCC1 (centres undefined) | nt | nt | nt | 0.1%
CCOC(=O)CSc1nc2ccc(C)cc2cc1C#N | ? | 3.98µM* | -0.8 | 4.0%
Cc1cccc(CNC(=O)c2cc3cc(S(=O)(=O)N4CCCCC4)ccc3n2C)c1 | nt | nt | nt | 0.1%
CC(=O)c1sc(NC(=O)c2c(F)cccc2F)nc1-c1ccccc1 | ? | 23.1% | -1.3 | 0.4%
CC(C)Sc1nnc(-c2c[nH]c3ccccc23)n1C | ? | 7.08µM* | -2.3 | 0.2%
O=C(CCc1ccccc1)NCC(=O)N/N=C/c1ccc(O)cc1O | 8.2µM* | -38.2% | -0.2 | -2.0%
Cc1ccc(Cn2nnc3c(=O)n(CC(=O)OCc4ccccc4)cnc32)cc1 | 2.3% | -35.4% | -0.6 | -0.6%
O=C(c1cccc(S(=O)(=O)N2CCOCC2)c1)N(Cc1nnc(-c2ccccc2Cl)o1)C1CC1 | ? | 17.1% | -3.3 | 2.0%
